Bioassay records (PubChem BioAssay)
Compounds with a hit are over-represented: about 1.7% of the library has one in this group of screens.
BJeLR viability: kills HRASV12-expressing BJeLR cells. BJeLR (HRASV12) viability, CellTiter-Glo ATP luminescence, 48 h. inhibition, % (test concentration not listed). 0.17% of 300,000 active. AID 1554; in the data active means inhibition above about 50%
PfHsp40 yeast: rescue of PfHsp40-mediated yeast toxicity; AID 504582; growth rescue, % at 12.5 µM; S. cerevisiae expressing PfHsp40, growth rescue, ATP luminescence; 0.68% of 340,000 active; in the data active means growth rescue above about 28%, passing the limit was not always enough;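 further: yeast W303a lacking pdr1 and pdr3 grown in galactose medium; growth measured after three days at 30 °C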
PrPC TRFRET: reduces human prion protein on the cell surface. 0.43% of 370,000 active. inhibition, % at 13.8 µM. cell surface PrPC, TR-FRET read-out. P04156; in the data active means inhibition above about 24%; further: 0% = median of the test wells and 100% = reference compound wells
PrP UTR inh: suppresses PrP 5' UTR mRNA reporter expression; cell-based PrP 5' UTR mRNA reporter, plate reader; inhibition, % (no concentration beside the values); 0.35% of 340,000 active; AID 488862; in the data active means inhibition above about 52%; further: 0 = median of the neutral control wells
SSB-PriA inh: blocks PriA binding to SSB C-terminal tail; inhibition, % at 33 µM; 0.6% of 430,000 active; AlphaScreen SSBct-PriA binding, biotinylated peptide; AID 1272365; in the data active means inhibition mostly above about 37%, no sharp cut-off; inactive means mostly below about 20%;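 further: plate controls were negative control peptide for no effect and reference peptide for full effect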
Y pestis TopoI: blocks Yersinia pestis topoisomerase I activity; activity, % at 10 µM; AID 504884; 0.064% of 360,000 active; Y. pestis Topo-I cleavage product accumulation, plate reader; in the data active means activity above about 50%, passing the limit was not always enough
PrPC TRFRET cf: confirmation of inhibitors of cell surface human prion protein | 65% of 1,500 active | shares compounds with PrPC TRFRET | cell surface PrPC level, TR-FRET | inhibition, % at 13.8 µM | AID 743200; in the data active means inhibition above about 25%
LD9 cytotox: counter-screen for PrPc inhibitors: cytotoxicity in LD9 cells; luminescence viability; inhibition, % at 13.8 µM; shares compounds with PrPC TRFRET; AID 743201; 29% of 1,500 active; in the data active means inhibition above about 9.5%
Numbers without * were called inactive; ? = inconclusive; nt = no result shown.

SMILES | BJeLR viability | PfHsp40 yeast | PrPC TRFRET | PrP UTR inh | SSB-PriA inh | Y pestis TopoI | PrPC TRFRET cf | LD9 cytotox
COC(=O)CSc1nc(C(C)C)nc2ccccc12 | -2 | -1 | 121* | -5 | -3 | -9 | 123* | -4
O=c1c2scc(-c3ccccc3)c2ncn1Cc1cccc(C(F)(F)F)c1 | nt | nt | nt | nt | -4 | nt | nt | nt
CCc1nnc(NC(=O)CSc2sc3c(O)cc(=O)[nH]c3c2C#N)s1 | -3 | 0 | 21 | -6 | -2 | -8 | nt | nt
COc1ccccc1C(=O)Nc1nc2ccc(S(C)(=O)=O)cc2s1 | -17 | 2 | -2 | -18 | -15 | 3 | nt | nt
Cc1cc(NC(=O)c2ccncc2)c2cc(F)cc(F)c2n1 | nt | nt | nt | nt | -12 | nt | nt | nt
O=C(O)C1(c2ccc(F)cc2)CC1 | nt | nt | nt | nt | -7 | nt | nt | nt
Cc1ccccc1CC(=O)N1CCOCC1 | 9 | -1 | 2 | -32 | 6 | 3 | nt | nt
CC1(Cc2ccc(OC(F)(F)F)cc2)C(=O)Nc2ccc(S(=O)(=O)NC3CCCCC3)cc21 (stereo not given) | nt | nt | 36* | nt | nt | 9 | 30* | 11*
O=c1[nH]c(CN2CCN(c3ccc(O)cc3)CC2)nc2scc(-c3ccc(Cl)cc3)c12 | 30 | 0 | 26* | -4 | 11 | 11 | 39* | 13*
COc1ccc(C(=O)NNC(=O)CSc2nc(C(C)C)nc3ccccc23)cc1 | -7 | -1 | 81* | -15 | -16 | 5 | 101* | -17
CC(Cc1ccccn1)NC(=O)c1ccc(OC2CCN(CCc3ccccc3)CC2)cc1 (stereo not given) | -1 | -2 | -7 | -35 | -5 | 16 | nt | nt
Brc1ccc(CN2CC(c3nc(-c4cccs4)no3)C2)s1 | nt | nt | nt | nt | -6 | nt | nt | nt
COc1ccc(CNC(=O)CN2C(=O)C3CCCN3c3ncc(Cl)cc32)cc1 (stereo not given) | -5 | 1 | 26* | -41 | -5 | 0 | -10 | -4
CC1OC2CC(=O)OC2C2=C1C(=O)c1c(O)cccc1C2=O (stereo not given) | nt | nt | 81* | nt | nt | -10 | 93* | 99*
COc1ccc(C(=O)Oc2c(CN3CCOCC3)cc(Cl)c3cccnc23)cc1 | 11 | 0 | 4 | 3 | -9 | 5 | nt | nt
O=C(c1ccccc1Br)N1CCC(c2ccsc2)CC1 | nt | nt | nt | nt | -7 | nt | nt | nt
CC1(C)CC1C(=O)Nc1ccc([N+](=O)[O-])cc1Br (stereo not given) | 3 | 0 | -7 | -14 | 15 | 10 | nt | nt
Cc1ccc(C(=O)Nc2cccc(C(=O)NCc3ccccc3)c2)cc1 | -8 | 4 | 37* | 1 | -6 | 7 | 24 | 6
O=C(/C=C/c1ccccc1[N+](=O)[O-])NCCc1ccc(F)cc1 | -3 | 1 | -14 | -15 | -1 | -7 | nt | nt
COc1ccc(-c2cnc(SCCNC(=O)c3ccccc3Br)[nH]2)cc1 | nt | nt | nt | nt | 22 | nt | nt | nt
CCN(C(=O)COC(=O)c1ccccc1Nc1ccccc1)c1c(N)n(Cc2ccccc2)c(=O)[nH]c1=O | nt | 1 | 33* | -15 | 1 | 34 | 24 | -3
COc1ccc2[nH]c3c(NCCC4=CCCCC4)ncnc3c2c1 | ? | 1 | 41* | -69 | 9 | 3 | 40* | 22*
COc1cc(OC)cc(C(=O)N[C@H](C(=O)Nc2nc(-c3cc(OC)ccc3OC)cs2)C(C)C)c1 | 0 | 0 | 26* | -18 | 5 | 8 | 30* | -8
COc1ccc(-c2nc3ccc(Br)cn3c2Cc2cccc(Cl)c2)cc1OC | nt | nt | 27* | nt | nt | nt | 61* | 0
O=C(O)CC(NC(=O)c1sc2ccccc2c1Cl)c1ccc(OC2CCCC2)cc1 (stereo not given) | -10 | -1 | 31* | -24 | -11 | 8 | 28* | -5
SMILES | BJeLR viability | PfHsp40 yeast | PrPC TRFRET | PrP UTR inh | SSB-PriA inh | Y pestis TopoI | PrPC TRFRET cf | LD9 cytotox
CCCS(=O)(=O)c1c(S(=O)(=O)CCC)c2c(C)cccn2c1C(=O)NN=Cc1cc(O)cc(O)c1 | nt | nt | nt | nt | 0 | nt | nt | nt
Nc1ccc2ccc(NS(=O)(=O)N3CCCCC3)cc2c1 | nt | nt | 31* | nt | nt | nt | 12 | 9
Cc1nn(C)c2ncc(C(=O)c3cc(F)ccc3O)cc12 | 0 | 0 | 5 | 4 | -12 | 3 | nt | nt
COc1ccc2c(C)cc(SCc3c(C)noc3C)nc2c1 | 7 | 2 | 67* | -29 | -35 | 0 | 88* | -5
COc1ccc(CCC(=O)NNC(=O)c2ccc(=O)n(Cc3ccc(Cl)cc3)c2)cc1 | nt | nt | nt | nt | -10 | nt | nt | nt
CCOc1ccc(C(=O)Nc2ccc3[nH]ncc3c2)cc1 | 6 | 0 | 33* | -48 | -10 | 5 | 7 | 1
O=C(O)CCSc1ccc([N+](=O)[O-])cc1[N+](=O)[O-] | 5 | nt | -44 | -27 | -8 | 0 | nt | nt
COc1ccc(F)cc1S(=O)(=O)Nc1ccc2c(c1)N(C(=O)C(C)C)CCC2 | nt | nt | nt | nt | -12 | nt | nt | nt
Nc1ccc2cc3[nH]c4cc(N)ccc4c3nc2c1 | nt | 1 | 27* | -37 | -12 | -66 | 11 | 31*
Cc1nc2ccc(Br)cc2c(-c2ccccc2)c1C(=O)O | -1 | 0 | 62* | -53 | -4 | 7 | 82* | 1
O=S(=O)(C/C(=C/CO)S(=O)(=O)c1ccccc1)c1ccccc1 | 26 | -1 | 86* | -40 | -15 | 9 | 92* | 3
O=C(CSc1ccc2nnc(-c3cccs3)n2n1)c1ccc(Cl)cc1 | nt | nt | nt | nt | -7 | nt | nt | nt
Cn1nc(CNC(=O)c2ccsc2)c2c1CCOC2 | nt | nt | nt | nt | -21 | nt | nt | nt
Cc1ccccc1NC(=O)NC[C@H](O)c1ccoc1 | nt | nt | nt | nt | 1 | nt | nt | nt
CC(C)(C)C(=O)NCc1cnn2c1CCCC2 | nt | nt | nt | nt | -4 | nt | nt | nt
Cc1ccc(-n2c(O)c(C=NNC(=O)C3COc4ccccc4O3)c3ccccc3c2=O)cc1 (stereo not given) | nt | nt | nt | nt | -12 | nt | nt | nt
Cc1ccc(NC(=S)NN=Cc2c(Cl)cccc2Cl)c(C)c1 | nt | nt | nt | nt | 10 | nt | nt | nt
CCOc1ccc(/C(O)=C2\C(=O)C(=O)N(c3cc(C)on3)C2c2ccccc2OC)cc1 (stereo not given) | 5 | 0 | 35* | -15 | nt | -8 | 55* | 0
O=C(NC(Nc1nc2ccc([N+](=O)[O-])cc2s1)(C(F)(F)F)C(F)(F)F)c1ccccc1Cl | 60* | 0 | 67* | 50 | 9 | -13 | 66* | 63*
S=C1NC2=C(C(c3ccc(Br)cc3)N1)N1CCC2CC1 (stereo not given) | 4 | -1 | 26* | -23 | -3 | 4 | 25* | 0
N#Cc1ccc(-c2nc3ccc(Br)cn3c2Cc2cccc(F)c2)cc1 | nt | nt | 29* | nt | nt | nt | 88* | 1
O=c1c2ccccc2sn1-c1ccc(Cl)cc1 | nt | nt | 0 | nt | nt | -8 | nt | nt
O=C(CSc1nnc(-c2c[nH]c3ccccc23)n1-c1ccc(F)cc1)N1CCCCC1 | nt | nt | nt | nt | -4 | nt | nt | nt
CCc1ccccc1NC(=O)CSc1ncc(S(=O)(=O)c2ccc(C)cc2)c(N)n1 | nt | nt | nt | nt | -2 | nt | nt | nt
